Test results: PubChem BioAssay AID492948 (National Center for Advancing Translational Sciences (NCATS), 2010)
Results filed as inconclusive are left out. Activity calls are given as the source filed them. The call rests on the fitted dose curve; in most records, active means well fitted activation curve with a large enough effect; inconclusive means small, poorly fitted or top-dose-only effect; inactive means no such curve, though single readings can be large or run the other way.

Assay: qHTS Assay for Agonists of the Relaxin Receptor RXFP1: V1B Hit Validation;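 further: counter-screen in HEK293 cells expressing V1B rather than RXFP1 for selectivity; nearly all actives have a fitted effect of over 65% in size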;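 on activation: cAMP accumulation with PDE4 inhibitor Ro 20-1724 present during compound exposure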
How it was run: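 HEK293 cells expressing V1B, 2000/well, treated 30 min at 37C with compound plus PDE4 inhibitor Ro 20174; cAMP by HTRF TR-FRET (665/615 nm). Normalized to buffer and 29 nM porcine relaxin; EC50 from Hill fit.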
Potency means the concentration at half of the fitted maximal effect.

Structure (SMILES) | Potency
N#CCCSc1ncnc2c1oc1ccccc12 | 19.4 µM (active)
CCOc1ccc(NC(=O)CSc2ccc3nnc(-c4cccnc4)n3n2)cc1 | 38.9 µM (active)
O=C(O)c1ccc(N2C(=O)c3cccc4cccc(c34)C2=O)cc1 | 74.9 µM (active)
COC(=O)c1nc2ccc(N3CCOCC3)cc2c(C)c1C(=O)OC | 34.6 µM (active)
CCc1nnc(NC(=O)CSc2nc(C)nc3c2c(=O)n(C)c(=O)n3C)s1 | 9.74 µM (active)
CCCC(=O)Nc1ncnc2c1ncn2[C@@H]1O[C@@H]2COP(=O)(O)O[C@H]2[C@H]1OC(=O)CCC | 1.38 µM (active)
CCOC(=O)CNC(=O)CSc1nc2c(C)cccc2cc1CC | 17.3 µM (active)
CCN(CC)S(=O)(=O)c1ccc2c(c1)nc(SCc1nc3ccsc3c(=O)[nH]1)n2CC | 0.245 µM (active)
CN(CC(=O)Nc1ccccc1Cl)C(=O)COC(=O)Cc1c(F)cccc1Cl | inactive
CCOC(=O)CCCCC(=O)c1[nH]c(=O)[nH]c1CSc1nnc2c3cc(Br)ccc3n(C)c2n1 | 10.9 µM (active)
CN(C)CCCn1c(SCC(=O)Nc2nc(-c3cccc(Br)c3)cs2)nc2ccccc2c1=O | inactive
Cc1ccccc1NC(=O)CNc1ccccc1C(=O)NCc1ccco1 | inactive
Cc1cc(C)c(NC(=O)CS(=O)CC(=O)Nc2ccc(F)cc2F)c(C)c1 (stereo not drawn) | inactive
O=C(O)c1cc(-c2ccc(Br)s2)nc2ccccc12 | 3.46 µM (active)
O=C(Nc1ccccc1C(=O)N1CCCCC1)c1ccco1 | inactive
Cc1ccccc1NC(=O)c1ccccc1NC(=O)c1ccco1 | inactive
CCN(CC)CCCCCC(=O)Nc1ccccc1C(=O)Nc1ccccc1 | inactive
Cn1c(N)c(C(=O)CSc2nn(-c3ccc(F)cc3)c(=S)s2)c(=O)n(C)c1=O | 19.4 µM (active)
CCc1ccc2n(-c3ccc(OC)cc3)c([S-])c(C(=O)Nc3cc(C)cc(C)c3)[n+]2c1 | 30.8 µM (active)

Structure (SMILES) | Potency
O=S(=O)(c1cccc(-c2cn3cccnc3n2)c1)N1CCOCC1 | 19.5 µM (active)
COC(=O)Cn1cnc2c(C#N)c3n(c2c1=O)CCCC3 | 21.9 µM (active)
Cc1cc(C)n2nc(C(=O)Nc3ccc4c(c3)OCCO4)nc2n1 | 6.15 µM (active)
O=S(=O)(Nc1ccccc1C(F)(F)F)c1ccc(-c2ccccn2)s1 | 21.9 µM (active)
O=C(Nc1ccccc1C(=O)NCc1ccco1)c1ccccc1 | inactive
COc1ccc(/C=C2/SC(=O)N(CCC(=O)Nc3ccc(C)cc3)C2=O)cc1OC | inactive
CCOC(=O)N1CCN(S(=O)(=O)c2c(C)nc3scc(C)n3c2=O)CC1 | 24.5 µM (active)
CC(C)n1cnc2c(N(C)c3cccc(Cl)c3)nc(N(CCO)CCO)nc21 | inactive
N#Cc1c(N)nc(SCC(=O)C23CC4CC(CC(C4)C2)C3)c(C#N)c1-c1ccc(Cl)cc1 | 12.3 µM (active)
O=C(NC1CCCCCC1)c1cc2c(=O)n3ccccc3nc2s1 | 38.9 µM (active)
COc1ccc(CN2C(=O)c3cccnc3C2=O)cc1S(=O)(=O)N1CCCCC1C (stereo not drawn) | 8.68 µM (active)
Cc1cc(C)c(C(=O)CSc2n[nH]c(=O)n2C2CC2)cc1C | inactive
CCc1cc2c(=O)nc3n(c2s1)Cc1ccccc1/C3=C(/O)c1cccc([N+](=O)[O-])c1 | 3.89 µM (active)
CCC(=O)Nc1ccc(NC(=O)CSc2nc3c(c(=O)n(C)c(=O)n3C)n2CC)cc1 | 38.9 µM (active)
COc1ccc(S(=O)(=O)N2CCOCC2)cc1NC(=O)CSc1nnc2ccccn12 | 3.88 µM (active)
C=CCOc1c(Cl)cc(CNc2ccc(N(C)C)cc2)cc1OC | inactive
CC(C(=O)OCC(=O)N(C)C1(C#N)CCCCC1)N1C(=O)c2ccccc2C1=O (stereo not drawn) | 13.8 µM (active)
CCN(CC)S(=O)(=O)c1ccc(N2CCOCC2)c(NC(=O)c2cc([N+](=O)[O-])ccc2Cl)c1 | inactive
COc1ccc(CNC(=O)CN2C(=O)NC(C)(c3cccc(Br)c3)C2=O)cc1 (stereo not drawn) | inactive
